The list is not random: actives were taken first. Their share in the collection is about 19%.
Cycloheximide cs = Cycloheximide Counterscreen for Small Molecule Inhibitors of Shiga Toxin. cell reporter, cycloheximide protein synthesis inhibition counterscreen. max response, %. actives 12% (n = 300,000); in the data active means max response mostly above about 13%, no sharp cut-off; inactive means mostly below about 14%; further: read at 38.3 µM for the half of the compounds with a filed dose
Pf growth 96h = Primary qHTS for delayed death inhibitors of the malarial parasite plastid, 96 hour incubation | Potency, µM (titrated, usually from 28.7 µM), usual class: inhibitors | P. falciparum luciferase reporter growth, 96 h | actives 6.9% (n = 320,000)
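Plates of compound plus infected erythrocytes (2% hematocrit, 0.05% parasitemia final) incubate 96 hours, 37 C, 5% CO2. Detection reagent added; reduced luminescence from the parasites' luciferase reporter flags inhibition.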
Pf growth 48h = Primary qHTS for delayed death inhibitors of the malarial parasite plastid, 48 hour incubation. Potency, µM (highest dose often 28.7 µM), actives largely listed as inhibitors. P. falciparum luciferase growth in erythrocytes, 48 h. AID 504832, 2011. actives 5.9% (n = 310,000)
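Luminescence readout; reporter = integrated firefly luciferase in P. falciparum. RBC culture at 2% hematocrit, 0.1% parasitemia final, 37 C/5% CO2; decreased signal taken as growth inhibition.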
AMA1-RON2 inh = qHTS for Inhibitors of AMA1-RON; Towards Development of Antimalarial Drug Lead: Primary Screen; Plasmodium falciparum AMA1 (3D7) - RON2 peptide interaction; AlphaScreen AMA1-biotinylated RON2 peptide binding; Potency, µM (highest dose often 58.2 µM), actives largely listed as inhibitors; actives 0.2% (n = 360,000); AID 720542, 2013; further: nearly all actives have a fitted effect of over 45% in size
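AMA1 (3D7) with his tag at 25 nM final met compounds first, then biotinylated RON2 peptide at 25 nM; detection used donor plus acceptor beads, 10 µg/mL apiece, read by AlphaScreen after 30 min at room temperature.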
SARS PLpro yeast = qHTS of Yeast-based Assay for SARS-CoV PLP; S. cerevisiae expressing SARS-CoV PLpro, growth rescue; Potency, µM (top dose mostly 32.9 µM), most hits filed as activators; actives 0.19% (n = 330,000); calls by dose curve; further: nearly all actives have a fitted effect of over 55% in size
Shiga toxin inh = A qHTS for Small Molecule Inhibitors of Shiga Toxin; Vero cells, Shiga toxin protein synthesis inhibition reporter; inhibition, % at 38.7 µM; actives 9.2% (n = 290,000); AID 2315, 2010; in the data active means inhibition mostly above about 28%, no sharp cut-off; inactive means mostly below about 43%
Numbers stand for hits; . = inactive; ? = inconclusive; / = no result given; ! = not confirmed by another sample; [ ] = another dose, or the depositor's remark. Unless noted, the call rests on the fitted dose curve; in most records, active means well fitted curve in the direction sought with a large enough effect; inconclusive means small, poorly fitted or top-dose-only effect, or another doubt; inactive means no such curve, though single readings can be large; an effect the other way counts as inactive or inconclusive.

SMILES	Cycloheximide cs	Pf growth 96h	Pf growth 48h	AMA1-RON2 inh	SARS PLpro yeast	Shiga toxin inh
Cc1[nH]n2c(=O)c3c(nc2c1-c1ccc(F)cc1)CCCC3	.	.[5.75 µM]	.	.	.	.
Oc1ccc(Cl)cc1N=Nc1ccccc1	27	?	.	?	.	.
CCn1c(SCC(=O)N2CCCCCC2)nc2c(c1=O)SCC2	.	5.86µM	.	.	.	.
CCc1ccc(CN(C)C(=O)c2cc(S(=O)(=O)N3CCOCC3)ccc2N2CCCC2)cc1	/	?	12µM	.	.	/
CCOC(=O)c1ccc(NC(=O)c2nc[nH]c2C(=O)NCCCCNC(=O)c2[nH]cnc2C(=O)Nc2ccc(C(=O)OCC)cc2)cc1	/	1.47µM	?	.	.	/
O=S(=O)(/N=C(/Nc1ccccn1)c1ccc(Cl)cc1)c1ccc(Cl)cc1	49	?	.	.	.	.
CCN1CCN(CC(=O)N2N=C(c3cccs3)CC2c2ccc(OC)cc2)C(=O)C1=O (stereo not given)	.	.	.	.	.	.
CC(=O)CSc1ncnc2sc3c(c12)CCC(C)C3 (stereo not given)	.	.	.[1.15 µM]	.	.	.
CCC(C)Sc1ccc(-c2nc3ccc(C)cn3c2NC2CCCCC2)cc1 (stereo not given)	/	?	12µM	.	.	/
CCC(=O)/C=C1/Sc2ccccc2N1CC	29	.	.	.	.	121
COc1ccccc1CNC(=O)C(=O)NCC1OCCN1C(=O)c1cccs1 (stereo not given)	.	.	.	.	.	.
Cc1cnc(CNC(=O)c2ccc3oc(C(C)C)nc3c2)[nH]1	.	?	.	.	.	.
O=C(CN1C(=O)CSc2ncccc21)Nc1cccc(Cl)c1	.	.	17µM	.	.	.
COC(=O)C1=C(c2ccc(Cl)c(C(F)(F)F)c2)C[C@@H]2CC[C@H]1N2C(=O)NCc1ccco1	/	8.3µM	?	.	.	/
Cc1ccc(CSc2nnc(SCC(=O)N/N=C/c3ccc(C(=O)O)cc3)s2)cc1	13	.	.	.	.	.
NC12CC3CC(CC(C3)C1)C2	.	?	.	.	.	.
Cc1cc(OC(=O)c2cccs2)c2c3c(c(=O)oc2c1)CCCC3	.	.	5.86µM	.	.	.
CN(C)c1ccc(/C=N/N2C(=O)c3ccccc3C2=O)cc1	55	.	.	.	.	76
O=C(Nc1ccc2c(c1)OCO2)c1cncc(Br)c1	32.1	?	.	.	.	65.5
Cc1ccc(CN2CCSc3ccc(C(=O)NC4CCCC4)cc32)cc1	.	?	?	.	.	.
COc1ccc(C(=O)/C=C/c2ccc(O)cc2)cc1	37	.	.	.	.	87
CCN(CC)C(=O)C(C)OC(=O)c1ccc(O)cc1 (stereo not given)	.	.	.	.	.	.
CCOC(=O)c1ccc(NC(=O)CN2C(=O)CSC(C)C2=O)cc1 (stereo not given)	13	.	.	.	.	.
CC(C)Oc1ccc(C(=O)Nc2ccc(N(C)C)cc2)cc1	25	.	.	.	.	90
CCn1cc(C(=O)NCc2ccc(Cl)cc2)c(=O)c2cc(S(=O)(=O)N(C)C)ccc21	.	.	?	.	.	.
SMILES	Cycloheximide cs	Pf growth 96h	Pf growth 48h	AMA1-RON2 inh	SARS PLpro yeast	Shiga toxin inh
O=C(NC(=S)NCc1ccccc1)c1ccccc1	.	.	.	.	.	.
CCOC(=O)c1csc(NC(C)=O)n1	28	?	.	.	.	.
COc1ccc(-c2cc(C(F)(F)F)n3nc(C(=O)Nc4cc(C)on4)cc3n2)cc1OC	.	.	?	.	.	.
CCOc1ccc(S(=O)(=O)n2cc(-c3ccc(F)cc3)c(N)n2)cc1	.	9.3µM	/	.	.	.
O=c1c2c(nc3c(-c4cccc5ccccc45)c[nH]n13)CCC2	.	.	.	.	.	.
Cc1ccc(Cl)c(OCCN2CCc3ccccc3C2)c1	.	?	.	.	.	.
COc1ccccc1NNC(=O)c1cccnc1Oc1ccccc1	.	.	.	.	.	.
CCOC(=O)[C@@H]1[C@H]2COc3ccc(Br)cc3[C@H]2N2C(=O)N(c3ccc(C)cc3)C(=O)[C@]12C	.	11.7µM	?	.	.	.
Cc1csc(NC(=O)c2ccc(S(=O)(=O)N(C)c3ccccc3)cc2)n1	34	?	?	.	.	42
O=c1ccn(Cc2ccccc2)c2ccccc12	.	?	.	.	.	.
Oc1ccc(Br)cc1CN1CCN(c2ccccc2)CC1	.	.	1.7µM	.	.	.
COc1ccc(CNCC2COc3ccccc3O2)cc1 (stereo not given)	21.7	.	.	.	.	.
COc1cc2ccccc2cc1C(=O)Nc1ccc(N2CCN(C)CC2)cc1	43.2	/	?	.	.	.
CCOC(=O)c1c(-c2ccc(C)o2)csc1NC(=S)NC(=O)c1ccccc1Br	.	7.4µM	13µM	.	.	.
CC1Cc2cc(/C(O)=C3/C(=O)C(=O)N(CCCn4ccnc4)C3c3ccco3)ccc2O1 (stereo not given)	33	0.21µM	.	.	.	113
COc1ccc(CNCc2ccc(C(F)(F)F)cc2)cc1OC	.	?	.	.	.	.
COCCC(=O)N1CCOCC1c1cc(C(=O)Nc2ccccc2)no1 (stereo not given)	/	/	/	.	/	/
O=C(CSc1nnc(SCc2ccccc2)s1)N/N=C/c1ccc(Cl)cc1Cl	.	.	.	.[2.32 µM]	.	.
CCC(C(=O)NC1CCCCC1)n1c(SCc2ccccc2F)nc2ccncc21 (stereo not given)	17!	8.3µM	.	.	.	.
COc1ccc2cc3cc(C(=O)NCCN4CCc5ccccc5C4)sc3nc2c1	21.4	2.62µM	?	.	.	46.6
C=CCn1cc(C(=O)NCc2ccc3c(c2)OCO3)c(=O)c2cc(S(=O)(=O)N(CC)CC)ccc21	.	?	12µM	.	.	.
COc1ccccc1CNC(=O)CCC(=O)N1Cc2cccc(OC)c2Oc2ncccc21	.	9.28µM	.	.	.	.
COc1ccccc1CN1CCCC(C(=O)c2ccccc2SC)C1 (stereo not given)	.	?	?	.	.	.
Cc1c(Cl)cnc(NC(=O)CSc2nnnn2C)c1Cl	/	/	/	.	.	/
Cc1ccc2nc(-c3cccnc3)c(NC3CCCCC3)n2c1	.	.	?	.	.	.
SMILES	Cycloheximide cs	Pf growth 96h	Pf growth 48h	AMA1-RON2 inh	SARS PLpro yeast	Shiga toxin inh
COc1ccc(-c2nnn(Cc3ccccc3)n2)cc1OC	11	.	.	.	.	/
ClCc1csc(N/N=C/c2cccs2)n1	17.5	.	.	/	.	39.0
Cc1cc(NC(=O)C2C3C(=O)N(CC4CCCO4)C(C(=O)NCc4ccccc4)C34C=CC2(C)O4)no1 (stereo not given)	.	?	.	.	.	.
N#CCC(=O)N/N=C/c1ccc(OCC(=O)Nc2ccc(F)cc2)cc1	.	.	.	.	.	.
O=S(=O)(NC(=S)NC1CCCCC1)c1ccc(Cl)cc1	.	0.52µM	.	.	.	.
CCN1C(=O)[C@H]2[C@H]3CN=C(SC)N3[C@@](Cc3ccccc3)(C(=O)OC)[C@H]2C1=O	/	/	/	.	.	/
CC(CCc1ccccc1)NC(=O)COC(=O)c1cccnc1Cl (stereo not given)	/	/	/	.	.	/
CCN(CC(=O)Nc1cccc(OC)c1)C(=O)c1ccc(C)s1	.	.	/	.	.	.
CCCn1c(CC)nc([N+](=O)[O-])c1S(=O)(=O)c1ccccc1	.	?	10µM	.	.	.
COc1cc(CN2CCCC(C(=O)c3ccc4c5c(cccc35)CC4)C2)cc(OC)c1O (stereo not given)	.	.	.	.	.	.
